The supplement of paper PMC6555819

tested on: RARa:RXR (NR concentration 270 nM, RXRa partner concentration 90 nM); test: PBM binding z-score (relative to random genomic background probes); higher = stronger binding; sequences stand for … in GC…GCGATTGACAGCGTAGAATGAAGG
How it was run: (§1)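 Probes were double-stranded and carried 34-nt variable regions with direct-repeat seeds, single-nucleotide variants, half-site ablations and random human genomic background sequences, printed on custom Agilent 4×180K protein-binding microarrays. Arrays were incubated 1 h with ligand-free nuclear receptor dimers in PBS pH 7.4, 2% milk, 0.02% Triton X-100, 1 mM DTT, 0.2 mg/mL BSA and 0.4 mg/ml salmon testes DNA. Antibodies against each partner (one per run) detected binding, and scanned fluorescence was regression-normalized. Binding z-scores use the random background probes as reference.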

Sequence | PBM binding z-score
GCTAGTTGGTCAGTAAATGGTCACACACCGGTCG | 0.368
AGCTCTAGGTAAAAGTTCAGTGAATCCCGAGGAT | 1.55
TAGCCTAGGTCATTCAGGGGCCAGTATGGAAAGC | 3.77
TAGCCTAGGTCATAGGCCAGTATACCACGCGAAC | 2.66
CAATCTAGGTCAAAGGTCAAAGTCGAGCCAACCA | 8.3
AGACAAAGTTCAGGACGAGGTAACGTAAAGCACG | 3.06
CCTGCTAGTTCATGGTCAGCTAATCTACAGTATG | 0.225
TCTCGGAGGACACGAAAAGTCAGAGCTCGACATC | 0.141
TGACTGAGGTTAAAGATCAGGGAACGTGGCGTCG | 2.68
TATACAGGGTCTAAGGCCAGAGTACGAATGTCGA | -0.102
ATCTGTAGGTTATCGGGTCATTCAGTTTGCGCAT | 3.93
GCTGCTCGGTCAACTGATGGTCAGCTAAAGCTCG | 0.225
CCTTACAGGTCACGAGGTTATAGCACGACGAGCG | 5.38
GCTGCTAGGTCGACTGATGGTCAGCTAAAGCTCG | 0.0289
TAGCCTAAGTCATGGGCCAGTATACCACGCGAAC | 0.041
CAAACTAGGTCAAAGGTCAAAGCCGAGCCAACCA | 9.13
TCTAGTTGGTCAAAGGCCACACACTCGAAATGCG | 1.28
AGATTGAGGTTACCAAAGATCAGGGAAACGCTTG | 2
CCTAGCAGGCCACGGTCACTCAAGCATTTCGCTT | 0.307
AGAATGAGGTTACCAGAGATCAGGGAAACGCTTG | 2.47

Sequence | PBM binding z-score
CCTACTGGGCCAATGTCATTGATCAGTCAAAGCA | -0.51
CCTACTGGGCCAACAAGGTCATTGATGCCGATAA | 3.64
CCTACTGGGCGATTCAGAGGTCATTGATCATATG | 4.25
CGTCCAACGTCAGCAGGTCAGTGAAAGCGACGTG | 0.556
GGTACGAGGGCAAAGTTGATAGCATCTGTCGACG | 1.42
CCTAGTTGGTCAAGGTCTCACACGCTATAGGTAC | 0.511
ATATGTAGGTTACATCCGGGTCTTTCAGGCTATG | 0.794
AGTCAAAGTTCAGTAGGTAACGTAAGATTCAGCT | 1.49
CAAACTAGGTCACGAAAGGTCAAATTCGAATGAC | 7.31
CATACAGGGTAAGCTAGGCCAGAGTAGGGACGGC | -0.142
CCTGCTAGTTCAATGGTCAGCTAAAGCAGCTCGC | 0.242
CCTAGTTGGTCAGGTGGTCACACACCGGATATGA | 0.505
TAGCCTAGGTCATTGGACCAGTATAGTACGCATC | 2.35
CCTGCTAGGTCAATGGTCAGCTAAAGCAGCTCGC | 1.82
GCTGCTAGGTCAACTGATGGTCAGCTAGAGCTCG | 2.21
ATCGAAAGGTGGACGAGGTGAGTATACACCGTTT | 0.702
CCCGCTAGGTCATGGTCAGCTAATCTACAGTATG | 2.33
CCAGACAGGTGAAAGGTAACTCACTCTGGTACGC | 1.84
CCTAGCAGACCAATCTGGGTCACTCAAGGCTTGA | 1.57

tested on: RARa homodimer (NR concentration 270 nM); test: as above
How it was run: as §1

Sequence | PBM binding z-score
GCTAGTTGGTCAGTAAATGGTCACACACCGGTCG | 0.255
AGCTCTAGGTAAAAGTTCAGTGAATCCCGAGGAT | 0.488
TAGCCTAGGTCATTCAGGGGCCAGTATGGAAAGC | 0.0659
TAGCCTAGGTCATAGGCCAGTATACCACGCGAAC | -0.0614
CAATCTAGGTCAAAGGTCAAAGTCGAGCCAACCA | 1.8
AGACAAAGTTCAGGACGAGGTAACGTAAAGCACG | 0.776
CCTGCTAGTTCATGGTCAGCTAATCTACAGTATG | -0.814
TCTCGGAGGACACGAAAAGTCAGAGCTCGACATC | -0.037
TGACTGAGGTTAAAGATCAGGGAACGTGGCGTCG | -0.102
TATACAGGGTCTAAGGCCAGAGTACGAATGTCGA | 0.373
ATCTGTAGGTTATCGGGTCATTCAGTTTGCGCAT | 1.11
GCTGCTCGGTCAACTGATGGTCAGCTAAAGCTCG | -0.934
CCTTACAGGTCACGAGGTTATAGCACGACGAGCG | 1.27
GCTGCTAGGTCGACTGATGGTCAGCTAAAGCTCG | -1.87
TAGCCTAAGTCATGGGCCAGTATACCACGCGAAC | -0.286
CAAACTAGGTCAAAGGTCAAAGCCGAGCCAACCA | 2.5
TCTAGTTGGTCAAAGGCCACACACTCGAAATGCG | 0.063
AGATTGAGGTTACCAAAGATCAGGGAAACGCTTG | 0.127
CCTAGCAGGCCACGGTCACTCAAGCATTTCGCTT | -0.0441
AGAATGAGGTTACCAGAGATCAGGGAAACGCTTG | 0.341

Sequence | PBM binding z-score
CCTACTGGGCCAATGTCATTGATCAGTCAAAGCA | -1.11
CCTACTGGGCCAACAAGGTCATTGATGCCGATAA | 0.0671
CCTACTGGGCGATTCAGAGGTCATTGATCATATG | 0.31
CGTCCAACGTCAGCAGGTCAGTGAAAGCGACGTG | -0.438
GGTACGAGGGCAAAGTTGATAGCATCTGTCGACG | -0.085
CCTAGTTGGTCAAGGTCTCACACGCTATAGGTAC | 1.56
ATATGTAGGTTACATCCGGGTCTTTCAGGCTATG | 0.548
AGTCAAAGTTCAGTAGGTAACGTAAGATTCAGCT | 0.822
CAAACTAGGTCACGAAAGGTCAAATTCGAATGAC | 2.58
CATACAGGGTAAGCTAGGCCAGAGTAGGGACGGC | 0.0109
CCTGCTAGTTCAATGGTCAGCTAAAGCAGCTCGC | -0.645
CCTAGTTGGTCAGGTGGTCACACACCGGATATGA | 1.18
TAGCCTAGGTCATTGGACCAGTATAGTACGCATC | -0.143
CCTGCTAGGTCAATGGTCAGCTAAAGCAGCTCGC | -0.551
GCTGCTAGGTCAACTGATGGTCAGCTAGAGCTCG | 0.274
ATCGAAAGGTGGACGAGGTGAGTATACACCGTTT | 0.444
CCCGCTAGGTCATGGTCAGCTAATCTACAGTATG | 0.196
CCAGACAGGTGAAAGGTAACTCACTCTGGTACGC | 0.159
CCTAGCAGACCAATCTGGGTCACTCAAGGCTTGA | -0.18
